Laboratory results: PubChem BioAssay (NCI)
This is part of a sample that, as a whole, favours compounds with a hit. Of some 79,000 tested, about 15% had one in any assay. Active and inactive are the calls of the source. Cut-off read from the data, not from the text of the source: active = growth inhibition above about 70%; inactive = the rest.

Legend:
[1] = NCI Yeast Anticancer Drug Screen. Data for the rad50 strain (AID 155);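 note: 0% = growth of vehicle-only cultures of the same strain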; settings: S. cerevisiae rad50 strain growth inhibition; at 50.0 µM; active compounds read high
Procedure, shortened: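 Readout: growth inhibition relative to vehicle-treated cultures. Compound exposure was carried out in a genetically defined yeast strain deficient in DNA damage repair.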

[2] = NCI Yeast Anticancer Drug Screen. Data for the mec2-1 strain (AID 157); settings: S. cerevisiae mec2-1 strain, at 50.0 µM, active compounds read high
Procedure, shortened: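 Compounds were applied to mec2-1 yeast cells. Their growth was then compared with that of vehicle-treated cultures to give growth inhibition.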

[3] = NCI Yeast Anticancer Drug Screen. Data for the sgs1 mgt1 strain (AID 161);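 note: 0% = growth of cultures given vehicle only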; settings: S. cerevisiae sgs1 mgt1 strain, at 50.0 µM, active compounds read high
Procedure, shortened: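 This yeast growth screen uses a strain with defined DNA-repair lesions; compound-treated growth is compared with vehicle-treated growth.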

[4] = NCI Yeast Anticancer Drug Screen. Data for the cln2 rad14 strain (AID 165);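 note: 0% = growth equal to vehicle treated cultures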; settings: S. cerevisiae cln2 rad14 strain, at 50.0 µM, active compounds read high
Procedure, shortened: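 Strain: cln2 rad14 yeast, altered in cell cycle control and DNA damage repair. Read-out: growth inhibition vs vehicle.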

[5] = NCI Yeast Anticancer Drug Screen. Data for the bub3 strain (AID 167); settings: S. cerevisiae bub3 mutant strain, at 50.0 µM, active compounds read high
Procedure, shortened: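 Readout: yeast growth inhibition, expressed relative to vehicle-only wells. The test organism is a mutant strain from a panel with lesions in DNA repair or checkpoint genes.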

[6] = NCI Yeast Anticancer Drug Screen. Data for the mlh1 rad18 strain (AID 175); settings: S. cerevisiae mlh1 rad18 strain growth inhibition; at 50.0 µM; active compounds read high
Procedure, shortened: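 A repair-deficient yeast strain is exposed to test compound, and growth is scored relative to vehicle-treated controls.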

Measured: growth inhibition

Nc1c(Cl)ncnc1NCCCCCO
inactive: [1] -5.35% | [2] -4% | [3] -8.75% | [4] -23.7% | [5] -6.95% | [6] -1.95%

CC1C[P+](c2ccccc2)(c2ccccc2)Cc2ccccc21 (stereo not given)
inactive: [1] 3.4% | [2] 9.75% | [3] -8.25% | [4] -13.4% | [5] -1.85% | [6] 4.6%

Clc1ccc2c(c1)[nH]c1c2nc2sccn21
inactive: [1] -7.25% | [2] -14.7% | [3] -0.3% | [4] 1.15% | [5] -12.9% | [6] -10.1%

[O-][N+](=Nc1ccccc1)c1ccccc1
inactive: [1] 1.2% | [2] 1.35% | [3] 35.9% | [4] -0.9% | [5] 3.75% | [6] 24%

CN(C=O)C(C(=O)Nc1cccc2c(OC(=O)C(N(C)C=O)(N(C)C=O)N(C)C=O)c(N=Nc3ccc(S(=O)(=O)Nc4nccs4)cc3)cc(N=Nc3ccc(S(=O)(=O)Nc4nccs4)cc3)c12)(N(C)C=O)N(C)C=O (tested in a mixture with another compound)
inactive: [1] 60.1% | [2] 6.25% | [3] -6.25% | [4] -6.5% | [5] 16.9% | [6] 35.6%

CC(C)C1CCC(C)(C(=O)Oc2ccccc2-c2ccccc2)C1 (stereo not given)
inactive: [1] 13.1% | [2] 23.4% | [3] 9.75% | [4] -11.6% | [5] 22.2% | [6] 13.6%

CC1CCCCN1Cc1ccccc1COC(=O)c1ccc([N+](=O)[O-])cc1 (stereo not given)
inactive: [1] 10.6% | [2] -5.05% | [3] 4.8% | [4] -29.1% | [5] 4.05% | [6] 18.6%

N#CNC1=C(C#N)C(c2ccccc2)CC(=O)N1 (stereo not given)
inactive: [1] 4.35% | [2] 25.5% | [3] 24.9% | [4] 0% | [5] -0.4% | [6] 10.2%

C/C(=C\c1ccc(OCCN2CCOCC2)cc1)c1ccc2c(c1)C(C)(C)CCC2(C)C
inactive: [1] -3.2% | [2] -11.9% | [3] 16.1% | [4] -4.95% | [5] -20.6% | [6] -25.9%

CC(=O)CC(=O)NC1CCCC1
inactive: [1] -25.8% | [2] -38.6% | [3] -33% | [4] -3.5% | [5] -50% | [6] -13.9%

CC(=O)NC(CCC(=O)C=[N+]=N)C(=O)O (stereo not given)
inactive: [1] 18.4% | [2] -14.7% | [3] 33.5% | [4] 14.1% | [5] 23.8% | [6] 12.6%

NC(=O)C(=O)C(c1ccccc1)c1ccccc1
inactive: [1] 0.3% | [2] 4.55% | [3] -1.1% | [4] -4.05% | [5] 7.95% | [6] -8.35%

CC(C)C1OCCOCCO1
inactive: [1] 9.45% | [2] -12.1% | [3] -18.5% | [4] -21.5% | [5] -9.4% | [6] 9.45%

CC(=O)C/C(C)=N\NC(=O)c1ccc([N+](=O)[O-])cc1
inactive: [1] -6.15% | [2] -16.8% | [3] 5.65% | [4] 7.35% | [5] 9.9% | [6] 19.6%

CC12CCC(Cl)(CC1O)C2(C)C (stereo not given)
inactive: [1] 1.9% | [2] 11.6% | [3] 1.15% | [4] 2.05% | [5] -6.9% | [6] -1.05%

N#C/C(=C/c1cccc2ccccc12)C(N)=O
inactive: [1] 21.6% | [2] 32.9% | [3] 28.4% | [4] 6.2% | [5] 28.6% | [6] 26.1%

O=C(O)c1c(Br)c(Br)c(Br)c(Br)c1C(=O)Nc1ccccc1F
inactive: [1] 7% | [2] -3.3% | [3] 7.55% | [4] 20.2% | [5] 4% | [6] 12.4%

Clc1cccc(Cl)c1C1SCc2nc3ncccc3n21 (stereo not given)
inactive: [1] 14.1% | [2] 16.6% | [3] 34.4% | [4] 16.9% | [5] 10.6% | [6] 0.4%

CCOc1ccc(OCC)c(NC(=O)OC(C)C)c1
inactive: [1] -6.35% | [2] -3.25% | [3] 20.3% | [4] -27.5% | [5] 47.5% | [6] 12.9%

O=C(Oc1ccccc1)c1ccc(C(=O)Oc2ccccc2)cc1
inactive: [1] 9% | [2] 28.7% | [3] 15.8% | [4] 3.9% | [5] 43.1% | [6] 11.6%

CCCC[n+]1cc(C(N)=O)cc2ccccc21
inactive: [1] -3.9% | [2] 7.3% | [3] 3.25% | [4] -44.5% | [5] 5.7% | [6] 9.45%

Cc1cc(O)c(C(c2ccc(C#N)cc2)c2c(O)cc(C)[nH]c2=O)c(=O)[nH]1
inactive: [1] -1.05% | [2] -31.9% | [3] 1.95% | [4] -6.2% | [5] 4.6% | [6] -6.35%

c1ccc(B2OB(c3ccccc3CN3CCCC3)OB(c3ccccc3CN3CCCC3)O2)c(CN2CCCC2)c1
inactive: [1] 21% | [2] 4.15% | [3] 0.05% | [4] 17.1% | [5] 0.75% | [6] 15.4%

C=C(C)C1CCC2(CO)C(O)CC3(C)C(CCC4C5(C)CCC(O)C(C)(C)C5CCC43C)C12 (stereo not given)
inactive: [1] 14.5% | [2] 7.45% | [3] -8.75% | [4] 2.95% | [5] 15.6% | [6] -6.6%

c1ccc(C(C2=Nc3cccc4cccc(c34)N2)c2ccccc2)cc1
inactive: [1] -36.6% | [2] -18.4% | [3] -50.7% | [4] 11.1% | [5] -9.75% | [6] -22.8%

NC(=S)NCc1ccccc1C(O)c1ccccc1 (stereo not given)
inactive: [1] 18.8% | [2] 13.8% | [3] -0.75% | [4] 18.3% | [5] 18.5% | [6] 21.2%

CCCC(Sc1nc(N)nc2nc[nH]c12)C(=O)O (stereo not given)
inactive: [1] -18.7% | [2] -10.2% | [3] -26.3% | [4] -24.3% | [5] -29% | [6] 4.9%

N=C1N(S(=O)(=O)c2ccccc2)[C@@H](Cc2ccccc2)[C@H](c2ccccc2)C1(c1ccccc1)c1ccccc1
inactive: [1] -25.1% | [2] -7.3% | [3] 6.05% | [4] -29.6% | [5] -3.5% | [6] 18.2%

COC(=O)[C@H]1N[C@@H](C(=O)OC)C23CCC[C@H]2CC[C@]1(C(OC)OC)C3
inactive: [1] -3.5% | [2] 2.25% | [3] 14.4% | [4] -3.8% | [5] -0.65% | [6] -16.1%

c1ccc(N=NC(N=Nc2ccccc2)=P(c2ccccc2)(c2ccccc2)c2ccccc2)cc1
inactive: [1] 56.4% | [3] 53% | [4] 64.6% | [5] 46.7% | [6] 61.9%
active: [2] 98.7%

O=C(Cc1ccccc1)Nc1ccccc1Cl
inactive: [1] -8.1% | [2] 0.35% | [3] 4.55% | [4] 21.2% | [5] 14.7% | [6] 1.95%

CC(C)CCC[C@@H](C)[C@H]1CC[C@H]2[C@@H]3CC[C@H]4CC5(C[C@]4(C)[C@H]3CC[C@]12C)Nc1ccccc1S5 (stereo not given in full)
inactive: [1] -8.05% | [2] -19.9% | [3] -6.2% | [4] 4.55% | [5] -25.9% | [6] -40.7%

CC1(C)CC(=O)C(C)(CCc2ccccc2)C(=O)C1
inactive: [1] -2.8% | [2] 8.9% | [3] 13.7% | [4] -44.6% | [5] -11.4% | [6] -6.65%

CN(C)Cc1nsc(N(C)C)n1
inactive: [1] -4.9% | [2] -9.1% | [3] -34.2% | [4] -50% | [5] -19.1% | [6] -13.2%

CNSC1CCC2(C)C(=CCC3C2CCC2(C)C(C(C)CCCC(C)C)CCC32)C1 (stereo not given)
inactive: [1] -1.3% | [2] 1.7% | [3] -9.6% | [4] -5.05% | [5] -3% | [6] 10%

CC(=O)C1(N=Nc2ccc(S(N)(=O)=O)cc2)CCOC1=O (stereo not given)
inactive: [1] 1.35% | [2] -11.3% | [3] -27.1% | [4] 32.4% | [5] -29.4% | [6] 22.7%

COc1ccc(C(Cc2ccccc2Cl)N(CCO)CCO)cc1 (stereo not given)
inactive: [1] -7% | [2] -5.3% | [3] -9.1% | [4] -19.2% | [5] 5.5% | [6] -5.2%

CCOc1cc(/C=C2/C=C(c3ccc(OC)cc3)OC2=O)ccc1O
inactive: [1] -13.9% | [2] 0.5% | [3] 4.5% | [4] -19.1% | [5] 2.75% | [6] -0.7%

N#CC(/C(=N\NC(=O)c1ccncc1)C(=O)Nc1ccc([N+](=O)[O-])cc1[N+](=O)[O-])c1nc(-c2ccc(Br)cc2)cs1 (stereo not given)
inactive: [1] 0.25% | [2] -3.75% | [3] -15.1% | [4] 7.6% | [5] 12.9% | [6] -7.85%

NC(=O)Nc1nc(-c2ccccc2)no1
inactive: [1] -16.7% | [2] 7.15% | [3] -17% | [4] -50.6% | [5] -6.75% | [6] -16.1%
